Activity calls are given as the source filed them. Unless noted, no rule for the calls is given here.
Tests used:
[1] = test system: XIP peptide (Xip251-270) binding; test: XIP fragment 251-270 binding compounds – biochemical, small-molecule microarray, fluorescence 635/667 nm, 0.1 µg/mL protein, primary screen (AID 1182); settings: fluorescent protein binding, 635 nm, higher = more signal, called active from +8 up or from −8 down
XIP peptide (Xip251-270) = test: compounds binding XIP fragment 251-270 – biochemical, small-molecule microarray, fluorescence 635/667 nm, 0.5 µg/mL protein, primary screen (AID 1183); settings: fluorescence 635 nm, higher = more signal
[2] = blood-stage malaria parasite viability loss – strain 3D7, DAPI fluorescence, 100 nL, primary screen (AID 1184);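 also: parasites grown inside human red blood cells in medium with human serum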; settings: P. falciparum 3D7 growth, 3 d, higher = more signal
[3] = target: Homeobox protein Hox-A13 (Mus musculus) (UniProt Q62424); test: disruptors of Hoxa13 oligonucleotide interaction – biochemical, fluorescence polarization, labeled oligonucleotide, primary screen (AID 1185); settings: Hoxa13:DNA binding, 15 min, higher = more signal, called active from +8 up or from −8 down
[4] = blockers of DNA damage checkpoint Chk1 activation – imaging, HeLa, hydroxyurea, phospho-Chk1 antibody, percent positive cells, primary screen (AID 1186); settings: hydroxyurea-induced phospho-Chk1 immunofluorescence imaging, higher = more signal
[5] = blockers of DNA damage checkpoint Chk1 activation – imaging, HeLa, hydroxyurea, phospho-Chk1 nuclear intensity, primary screen (AID 1187); settings: hydroxyurea-induced phospho-Chk1 immunofluorescence imaging, higher = more signal

Chain of Homeobox protein Hox-A13 (Mus musculus) (Q62424 whole entry, looked up): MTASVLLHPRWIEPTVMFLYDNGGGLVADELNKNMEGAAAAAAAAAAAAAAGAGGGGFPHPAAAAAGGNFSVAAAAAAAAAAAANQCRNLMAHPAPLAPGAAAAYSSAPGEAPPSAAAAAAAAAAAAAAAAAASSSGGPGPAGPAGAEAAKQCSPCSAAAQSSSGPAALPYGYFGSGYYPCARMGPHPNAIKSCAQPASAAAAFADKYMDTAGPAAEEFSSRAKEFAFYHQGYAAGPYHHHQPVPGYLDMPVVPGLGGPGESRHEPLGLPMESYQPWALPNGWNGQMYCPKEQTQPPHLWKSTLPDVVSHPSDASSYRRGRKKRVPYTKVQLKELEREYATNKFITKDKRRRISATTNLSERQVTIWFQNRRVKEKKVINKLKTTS

Structure (SMILES)	composite z-score [1]	composite z-score (XIP peptide (Xip251-270))	z-score [2]	z-score [3]	z-score [4]	z-score [5]
COc1cccc([C@@H]2[C@@H](C)CC[C@H]3C(=O)N4[C@H](c5cccc(OC)c5)[C@@H](C)CC[C@H]4C(=O)N23)c1	-0.142 (inactive)	0.379	0.137	-1.96 (inactive)	–	–
CO[C@@H]1COC(=O)[C@H](COCc2ccccc2)NC(=O)CC=C[C@@H](C)[C@H](OC)COC(=O)[C@H](COCc2ccccc2)NC(=O)CC=C[C@H]1C	0.271 (inactive)	-0.713	-0.989	0.421 (inactive)	–	–
CCN1C(C)=C(C(=O)OC)[C@@H](c2ccccc2)N2C(=O)[C@](O)(C(=O)OC)[C@@H](c3ccccc3)C(C(=O)c3ccccc3)=C12	-0.176 (inactive)	0.283	0.245	-4.23 (inactive)	–	–
CO[C@@H]1COC(=O)CC=C[C@@H](C)[C@H](OC)COC(=O)CC=C[C@H]1C	-0.583 (inactive)	0.428	0.674	-0.26 (inactive)	–	–
Cc1ccc(S(=O)(=O)N[C@H]2COC(=O)CC=C[C@H](C)COC(=O)N[C@@H](C)C(=O)CC=C[C@@H]2C)cc1	-0.478 (inactive)	0.619	-1.23	-1.11 (inactive)	–	–
C[C@H]1COC(=O)[C@@H]2CCCN2C(=O)[C@@H](C)COC(=O)[C@@H]2CCCN2C1=O	-0.0153 (inactive)	0.454	-0.12	-5.05 (inactive)	–	–
CO[C@H]1COC(=O)[C@@H](OCc2ccccc2)C=C[C@H](C)[C@@H](OC)COC(=O)[C@H](OCc2ccccc2)C=C[C@@H]1C	-1.11 (inactive)	-0.267	0.313	0.371 (inactive)	–	–
CO[C@@H]1COC(=O)[C@H](C)NC(=O)CC=C[C@@H](C)[C@H](OC)COC(=O)[C@H](C)NC(=O)CC=C[C@H]1C	-0.479 (inactive)	0.132	0.363	0.229 (inactive)	–	–
CO[C@@H]1COC(=O)[C@H](C)NC(=O)CC=C[C@@H](C)[C@H](NS(=O)(=O)c2ccc(C)cc2)COC(=O)CC=C[C@@H]1C	-0.44 (inactive)	-0.507	0.635	0.769 (inactive)	–	–
CO[C@H]1COC(=O)[C@@H](Cc2ccccc2)NC(=O)[C@@H](C)COC(=O)CC=C[C@@H]1C	-0.404 (inactive)	0.43	-0.0923	-0.866 (inactive)	–	–
CO[C@H]1COC(=O)[C@H](C)NC(=O)CC=C[C@@H](C)[C@H](NS(=O)(=O)c2ccc(C)cc2)COC(=O)[C@@H](OCc2ccccc2)C=C[C@@H]1C	-0.253 (inactive)	0.72	-0.569	-1.21 (inactive)	–	–
C[C@@H]1C=CCC(=O)OC[C@H]2O[C@@H](C=C[C@@H]2O)[C@H](C)C=CCC(=O)OC[C@H]2O[C@H]1C=C[C@@H]2O	0.424 (inactive)	0.466	-2.25	-1.31 (inactive)	–	–
CO[C@H]1O[C@H](CO)[C@@H](OC(=O)Nc2ccc(Oc3ccccc3)cc2)[C@H](OC(=O)Nc2ccccc2-c2ccccc2)[C@H]1OC(=O)Nc1ccccc1-c1ccccc1	1.57 (inactive)	0.832	-2.09	0.193 (inactive)	-0.0605 (inactive)	0.413 (inactive)
CC(C)=C1C(=O)C(c2ccccc2)=C2CN3C(=O)N(CCc4ccccc4)C(=O)[C@]3(Cc3ccccc3)[C@H]21	-0.315 (inactive)	-0.78	-0.774	-0.972 (inactive)	0.844 (inactive)	0.84 (inactive)
COc1ccc([Si](C)(C)[C@H]2[C@H](CCO)O[C@@]3(C(=O)N(Cc4ccc(N5CCCCC5=O)cc4)c4ccccc43)[C@@H]2C)cc1	0.125 (inactive)	0.81	-1.39	-4.54 (inactive)	-0.688 (inactive)	-0.167 (inactive)
CCCC[C@@H]1C[C@H]1[C@@H](NC(=O)c1ccccc1)c1ccccc1C(F)(F)F	0.715 (inactive)	0.193	-1.19	2.99 (inactive)	0.726 (inactive)	0.542 (inactive)
Cc1ccc(S[C@]2(C(=O)NC3CC3)CC(=O)N(Cc3cc(C(F)(F)F)cc(C(F)(F)F)c3)[C@@H]2c2ccc(CO)cc2)cc1	0.503 (inactive)	-0.0124	-0.442	-2.7 (inactive)	-0.144 (inactive)	-0.0725 (inactive)
Cc1ccc(N2C(=O)c3ccccc3[C@](C)(C(=O)O)[C@@H]2c2ccc(CO)cc2)nc1	-0.235 (inactive)	-1.16	-0.63	-0.0226 (inactive)	0.153 (inactive)	0.522 (inactive)
COCCOC(=O)N1C(=O)[C@@]2(c3ccccc31)[C@H](C(=O)N1CCc3cc(OC)c(OC)cc3C1)[C@H]1C(=O)O[C@H](c3ccccc3)[C@H](c3ccccc3)N1[C@@H]2c1ccccc1OCCO	0.227 (inactive)	0.741	-1.9	-0.573 (inactive)	-0.0955 (inactive)	-0.08 (inactive)
C=CCC(OC(C)=O)[C@@H]1[C@@H](N(Cc2ccc(-c3ccccc3)cc2)C(=O)c2ccc(C)cc2)c2cc(OCCCO)ccc2N1C(=O)c1ccc(-c2ccccc2)cc1 (stereo partly specified)	-0.0684 (inactive)	-0.322	-2.66	-1.35 (inactive)	0.0807 (inactive)	0.582 (inactive)
